In PubChem BioAssay (EPA / NIEHS) one finds AC50 and outcome data, which are given here for 23 compounds.

Experiment [1] concerns the target bovine Estrogen Receptor (ER), ESR1 (gene 407238) (UniProt P49884). Description: NVS_NR_bER: NovaScreen (NVS) Nuclear Receptor Binding Assay for bovine Estrogen Receptor (ER) (AID 2283345).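 Further: actives lower the bound radioligand count which means they displace the ER ligand.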 In outline: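 Displacement of a radioligand from estrogen receptor in bovine uterine membrane preparations; scintillation signal taken at 18 hours, DMSO as baseline. Single-concentration duplicates (25 uM) preceded concentration-response follow-up of actives.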

Experiment [2] has as its target Estrogen receptor (Homo sapiens) (UniProt P03372). Briefly: OT_ER_ERaERa_1440: Odyssey Thera (OT) 24-hour HEK293T Protein-Complementation Assay for Estrogen Receptor-alpha/-alpha Homodimer (AID 2283349).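 Further: hits raise fluorescence above DMSO for agonists and antagonists alike.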 An outline of the steps: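 HEK293T cells stably expressing the human ER alpha ligand-binding domain (aa 310-547) as a homodimer PCA were dosed for 24 hours. Fluorescence intensity was read by laser scanning cytometry, and gain of signal was fitted relative to DMSO vehicle.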

Experiment [3] has the same target. Description: OT_ER_ERaERa_0480: Odyssey Thera (OT) 8-hour HEK293T Protein-Complementation Assay for Estrogen Receptor-alpha/-alpha Homodimer (AID 2283351).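 Further: rise in fluorescence from reassembled reporter fragments on ERα LBD homodimer in nucleus or whole cell.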 In outline:
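Binding reporter in which dimerisation of ERα LBD (aa 310-547) fusions reconstitutes a fluorescent reporter in HEK293T cells. Compounds incubated 8 h; mean fluorescence intensity increase versus DMSO scored.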

In experiment [4] the target is T1, Estrogen receptor (Homo sapiens) + Estrogen receptor beta (Homo sapiens) (UniProt P03372+Q92731). Description: OT_ER_ERaERb_0480: Odyssey Thera (OT) 8-hour HEK293T Protein-Complementation Assay for Estrogen Receptor-alpha/-beta Heterodimer (AID 2283352). In outline:
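Human HEK293T cells were treated for 8 hours and receptor heterodimerisation was detected through reconstitution of a fluorescent reporter split between ER-alpha and ER-beta ligand-binding domains. Activity was analysed as gain of signal against DMSO.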

The target in experiment [5] is Androgen Receptor/SRC-1 Co-activator, AR (gene 367) (UniProt P10275). Description: OT_AR_ARSRC1_0960: Odyssey Thera (OT) 16-hour HEK293T Protein-Complementation Assay for Androgen Receptor/SRC-1 Co-activator (AID 2283353).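 Further: actives raise the signal above DMSO so potency reflects increased AR and SRC-1 complex.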 In outline:
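Interaction of AR with SRC-1 was followed by YFP fragment complementation in HEK293T cells after 16 h of dosing. Gain of nuclear-over-cytoplasmic 488 nm fluorescence against DMSO controls defined activity.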

Experiment [6] has the same target. Briefly: OT_AR_ARSRC1_0480: Odyssey Thera (OT) 8-hour HEK293T Protein-Complementation Assay for Androgen Receptor/SRC-1 Co-activator (AID 2283354).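 Further: hits raise the complementation signal above DMSO so AC50 marks enhancers.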 In outline: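 HEK293T cells stably expressing AR and SRC-1 fused to Venus YFP fragments, imaged 8 h after dosing. Complementation fluorescence scored as nuclear/cytoplasmic ratio at 488 nm in at least 400 cells per image; gain fitted versus DMSO.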

For experiment [7], the target named is T1, Estrogen receptor (Homo sapiens) + Estrogen receptor beta (Homo sapiens). Description: OT_ER_ERaERb_1440: Odyssey Thera (OT) 24-hour HEK293T Protein-Complementation Assay for Estrogen Receptor-alpha/-beta Homodimer (AID 2283356).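 Further: heteromer of ER alpha and ER beta binding domains; hits raise reporter fluorescence and both agonists and antagonists give an increase.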 An outline of the steps: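 24 h exposure; HEK293T PCA cells with ERα/ERβ LBD fragments; signal rise in nuclear or whole-cell fluorescence over vehicle.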

The target of experiment [8] is Estrogen receptor beta (Homo sapiens) (UniProt Q92731). Briefly: OT_ER_ERbERb_0480: Odyssey Thera (OT) 8-hour HEK293T Protein-Complementation Assay for Estrogen Receptor-beta/-beta Homodimer (AID 2283357).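 Further: active means signal gain over DMSO baseline.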 In outline:
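Fluorescence intensity, nuclear for agonists and nuclear plus cytoplasmic for antagonists, was quantified by laser scanning cytometry versus vehicle after 8 h treatment. The cells were HEK293T stably carrying ER beta LBD fragment-complementation partners.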

The target in experiment [9] is human Peroxisome Proliferator-activated Receptor alpha (PPARa), PPARA (gene 5465) (UniProt Q07869). Briefly: NVS_NR_hPPARa: NovaScreen (NVS) Nuclear Receptor Binding Assay for human Peroxisome Proliferator-activated Receptor alpha (PPARa) (AID 2283359).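 Further: activity means loss of TR-FRET signal versus DMSO baseline.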 In outline:
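Cell-free TR-FRET binding assay with extracted PPARα protein, read 1 h after dosing. Primary screen in duplicate at 25 uM, with actives retested in concentration series. Loss of signal versus DMSO.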

The target of experiment [10] is human Thyroid Receptor Alpha (TRa), THRA (gene 7067) (UniProt P10827). Description: NVS_NR_hTRa_Antagonist: NovaScreen (NVS) Nuclear Receptor Binding Assay for human Thyroid Receptor Alpha Antagonism (TRa) (AID 2283362).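 Further: activity is loss of signal relative to DMSO baseline.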 An outline of the steps:
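In this biochemical format, receptor protein is dosed with chemical and read after 1 hour via AlphaLISA. Decreases from the DMSO baseline indicate antagonist activity; screening used 25 uM in duplicate before concentration-response confirmation.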

For experiment [11], the target named is chimpanzee Androgen Receptor (AR), AR (gene 747460) (UniProt O97775). Briefly: NVS_NR_cAR: NovaScreen (NVS) Nuclear Receptor Binding Assay for chimpanzee Androgen Receptor (AR) (AID 2283346).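 Further: a loss of bound radioligand signal versus DMSO counts as binding.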 In outline: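 Radioligand binding to chimpanzee AR expressed in Sf9/Sf21 cells, cell-free, measured 72 h after dosing by lysate-based scintillation counting. Loss of signal vs DMSO; initial duplicate screen at 25 uM, actives retested in concentration series.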

In experiment [12] the target is Glucocorticoid receptor (Homo sapiens) (UniProt P04150). Briefly: NVS_NR_hGR: NovaScreen (NVS) Nuclear Receptor Binding Assay for human Glucocorticoid Receptor (GR) (AID 2283363).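 On AC50: activity is loss of specific radioligand binding signal relative to DMSO.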 In outline: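 Cell-free radioligand displacement assay on extracted human GR, read 16 h after dosing by filter-based scintillation counting. Screened in duplicate at 25 uM, then concentration series for actives; loss of signal versus DMSO baseline.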

Experiment [13] relates to guinea pig Histamine Receptor (H2), gene 100729734. Briefly: NVS_GPCR_gH2: NovaScreen (NVS) G Protein-Coupled Receptor Assay for guinea pig Histamine Receptor (H2) (AID 2283342). An outline of the steps:
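Radioligand displacement on guinea pig striatal membranes, 1 h after dosing, filter-based scintillation counting; loss of signal versus DMSO. Single-point screen at 25 uM in duplicate, then concentration-response up to 50 uM.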

Another experiment has as its system NCBI gene 100848466. Briefly: NVS_NR_bPR: NovaScreen (NVS) Nuclear Receptor Binding Assay for bovine Progextron Receptor (PR) (AID 2283343).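 Further: actives lower bound radioligand signal below DMSO meaning displacement of the label.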 In outline:
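Bovine uterine membrane preparation; radioligand displacement read by scintillation counting 18 h after dosing. Primary screen single concentration, 25 uM, in duplicate; actives followed up in concentration series. Signal loss versus DMSO baseline.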

In another experiment the target is PGR (gene 5241) (UniProt P06401). Description: NVS_NR_hPR: NovaScreen (NVS) Nuclear Receptor Binding Assay for human Progestron Receptor (PR) (AID 2283360).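 Further: active means loss of bound radioligand signal versus DMSO baseline.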 An outline of the steps:
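T47D-derived receptor preparation, cell-free, with tritiated or iodinated radioligand displacement measured by scintillation 18 h post-dosing. Single 25 uM duplicate screen, then concentration series; signal loss relative to DMSO.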

Experiment [14] addresses Retinoic acid receptor alpha (Homo sapiens) (UniProt P10276). Description: NVS_NR_hRAR_Antagonist: NovaScreen (NVS) Nuclear Receptor Binding Assay for human Retinoic Acid Alpha Receptor Antagonism (RAR) (AID 2283358). In outline: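 Cell-free TR-FRET binding assay with extracted human RARalpha in antagonist mode, read 2 h after dosing. Loss of signal was fitted relative to DMSO; the primary screen used 25 uM in duplicate, with concentration series on follow-up.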

Experiment [15] has as its target human Constitutive Androstane Receptor (CAR), NR1I3 (gene 9970) (UniProt Q14994). Description: NVS_NR_hCAR_Antagonist: NovaScreen (NVS) Nuclear Receptor Binding Assay for human Constitutive Androstane Receptor Antagonism (CAR) (AID 2283344). In outline: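 Cell-free TR-FRET binding read 1 h after dosing, antagonist mode; loss of signal versus DMSO baseline. Primary screen in duplicate at a single 25 uM; actives retested in concentration series.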

The structures appear in SMILES notation. Results filed as inconclusive are left out. The source made the active and inactive calls. How the source made its calls: active means hit-call score of the fitted dose curve at least 0.9, where 1 is the maximum; inconclusive means response in the unintended direction; inactive means score below 0.9.

Chain of human Peroxisome Proliferator-activated Receptor alpha (PPARa), PPARA (gene 5465) (Q07869 whole entry, looked up): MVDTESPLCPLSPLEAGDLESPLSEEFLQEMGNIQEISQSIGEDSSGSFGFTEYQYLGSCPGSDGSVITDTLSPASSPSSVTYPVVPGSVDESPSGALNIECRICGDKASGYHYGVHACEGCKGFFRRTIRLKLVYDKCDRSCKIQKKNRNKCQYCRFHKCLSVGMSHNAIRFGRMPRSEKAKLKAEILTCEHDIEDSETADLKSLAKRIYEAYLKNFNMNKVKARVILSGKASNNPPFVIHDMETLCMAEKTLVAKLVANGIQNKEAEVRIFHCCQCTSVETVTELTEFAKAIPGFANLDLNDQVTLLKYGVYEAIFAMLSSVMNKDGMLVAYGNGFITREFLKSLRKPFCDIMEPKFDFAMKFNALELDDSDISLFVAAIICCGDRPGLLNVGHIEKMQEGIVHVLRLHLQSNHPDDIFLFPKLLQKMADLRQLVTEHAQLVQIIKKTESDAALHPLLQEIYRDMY
Chain of Estrogen receptor beta (Homo sapiens) (Q92731 whole entry, looked up, the tested form may be a part): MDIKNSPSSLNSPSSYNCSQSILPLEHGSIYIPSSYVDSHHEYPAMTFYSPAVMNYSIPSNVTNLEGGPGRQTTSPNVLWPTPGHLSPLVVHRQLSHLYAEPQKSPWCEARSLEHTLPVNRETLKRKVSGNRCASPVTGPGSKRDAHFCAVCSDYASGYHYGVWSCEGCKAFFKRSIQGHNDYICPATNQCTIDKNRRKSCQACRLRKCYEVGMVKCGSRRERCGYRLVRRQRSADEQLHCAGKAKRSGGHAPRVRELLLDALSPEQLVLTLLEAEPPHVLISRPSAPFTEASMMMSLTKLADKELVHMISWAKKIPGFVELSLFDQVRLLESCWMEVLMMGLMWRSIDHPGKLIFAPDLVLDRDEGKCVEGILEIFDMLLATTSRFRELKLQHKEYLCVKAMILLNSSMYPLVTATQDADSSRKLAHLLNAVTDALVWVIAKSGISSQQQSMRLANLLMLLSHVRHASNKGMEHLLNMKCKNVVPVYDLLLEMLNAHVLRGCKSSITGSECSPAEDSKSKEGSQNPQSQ
Chain of Androgen Receptor/SRC-1 Co-activator, AR (gene 367) (P10275 whole entry, looked up, the tested form may be a part): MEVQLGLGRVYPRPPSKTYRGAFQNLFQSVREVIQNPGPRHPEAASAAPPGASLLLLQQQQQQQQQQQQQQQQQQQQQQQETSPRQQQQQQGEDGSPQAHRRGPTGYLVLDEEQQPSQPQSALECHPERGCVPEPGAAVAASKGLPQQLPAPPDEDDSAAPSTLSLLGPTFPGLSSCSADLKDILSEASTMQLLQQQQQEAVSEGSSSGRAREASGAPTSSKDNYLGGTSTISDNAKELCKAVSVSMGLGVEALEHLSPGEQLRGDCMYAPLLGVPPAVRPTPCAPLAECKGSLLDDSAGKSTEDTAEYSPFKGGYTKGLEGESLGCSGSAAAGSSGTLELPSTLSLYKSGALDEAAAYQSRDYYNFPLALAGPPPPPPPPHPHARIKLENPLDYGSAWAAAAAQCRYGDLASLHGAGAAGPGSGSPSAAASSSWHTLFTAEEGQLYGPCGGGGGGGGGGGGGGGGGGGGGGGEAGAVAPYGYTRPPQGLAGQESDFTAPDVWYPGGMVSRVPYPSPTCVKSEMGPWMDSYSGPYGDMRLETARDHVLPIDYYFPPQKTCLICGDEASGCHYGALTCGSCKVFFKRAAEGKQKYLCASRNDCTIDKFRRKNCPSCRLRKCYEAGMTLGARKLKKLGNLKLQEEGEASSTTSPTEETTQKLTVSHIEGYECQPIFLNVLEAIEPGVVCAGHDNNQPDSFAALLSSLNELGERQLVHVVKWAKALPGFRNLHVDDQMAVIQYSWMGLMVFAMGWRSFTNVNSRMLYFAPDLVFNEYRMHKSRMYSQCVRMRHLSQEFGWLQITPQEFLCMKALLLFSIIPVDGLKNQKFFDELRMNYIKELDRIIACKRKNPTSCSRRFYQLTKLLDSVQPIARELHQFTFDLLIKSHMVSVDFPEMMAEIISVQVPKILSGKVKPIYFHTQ
Chain of human Thyroid Receptor Alpha (TRa), THRA (gene 7067) (P10827 whole entry, looked up): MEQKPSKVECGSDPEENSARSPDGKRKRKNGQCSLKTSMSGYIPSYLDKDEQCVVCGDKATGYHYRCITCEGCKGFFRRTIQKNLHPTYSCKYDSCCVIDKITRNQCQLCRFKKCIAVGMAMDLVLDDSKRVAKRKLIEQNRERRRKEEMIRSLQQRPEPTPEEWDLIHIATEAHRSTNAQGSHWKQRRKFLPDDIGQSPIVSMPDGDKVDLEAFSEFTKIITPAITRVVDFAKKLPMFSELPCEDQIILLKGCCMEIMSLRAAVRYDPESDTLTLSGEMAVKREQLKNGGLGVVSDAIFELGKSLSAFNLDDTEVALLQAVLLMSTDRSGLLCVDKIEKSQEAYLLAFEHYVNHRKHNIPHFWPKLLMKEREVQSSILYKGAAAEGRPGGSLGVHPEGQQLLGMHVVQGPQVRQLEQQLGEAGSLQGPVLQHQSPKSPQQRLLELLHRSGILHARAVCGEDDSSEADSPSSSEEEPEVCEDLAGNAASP
T1 sequence (P03372 whole entry, looked up, the tested form may be a part): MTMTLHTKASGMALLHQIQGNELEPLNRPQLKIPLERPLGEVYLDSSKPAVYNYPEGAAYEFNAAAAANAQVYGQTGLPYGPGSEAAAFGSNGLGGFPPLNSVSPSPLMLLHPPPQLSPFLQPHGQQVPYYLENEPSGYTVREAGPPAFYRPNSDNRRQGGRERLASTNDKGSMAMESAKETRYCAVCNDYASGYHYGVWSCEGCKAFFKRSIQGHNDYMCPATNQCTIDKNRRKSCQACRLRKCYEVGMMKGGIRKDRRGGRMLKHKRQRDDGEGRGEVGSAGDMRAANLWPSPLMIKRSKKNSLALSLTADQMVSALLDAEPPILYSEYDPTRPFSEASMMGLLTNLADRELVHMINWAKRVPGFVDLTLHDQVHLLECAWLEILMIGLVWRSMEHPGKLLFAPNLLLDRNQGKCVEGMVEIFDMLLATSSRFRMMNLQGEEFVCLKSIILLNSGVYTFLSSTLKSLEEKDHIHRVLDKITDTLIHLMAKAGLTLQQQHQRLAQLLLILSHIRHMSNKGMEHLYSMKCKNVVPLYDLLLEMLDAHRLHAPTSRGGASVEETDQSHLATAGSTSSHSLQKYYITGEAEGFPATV
T1 sequence (Q92731 whole entry, looked up, the tested form may be a part): as the sequence (Q92731 whole entry, looked up, the tested form may be a part) above
Chain of Estrogen receptor (Homo sapiens) (P03372 whole entry, looked up, the tested form may be a part): as the sequence (P03372 whole entry, looked up, the tested form may be a part) above
Chain of Glucocorticoid receptor (Homo sapiens) (P04150 whole entry, looked up): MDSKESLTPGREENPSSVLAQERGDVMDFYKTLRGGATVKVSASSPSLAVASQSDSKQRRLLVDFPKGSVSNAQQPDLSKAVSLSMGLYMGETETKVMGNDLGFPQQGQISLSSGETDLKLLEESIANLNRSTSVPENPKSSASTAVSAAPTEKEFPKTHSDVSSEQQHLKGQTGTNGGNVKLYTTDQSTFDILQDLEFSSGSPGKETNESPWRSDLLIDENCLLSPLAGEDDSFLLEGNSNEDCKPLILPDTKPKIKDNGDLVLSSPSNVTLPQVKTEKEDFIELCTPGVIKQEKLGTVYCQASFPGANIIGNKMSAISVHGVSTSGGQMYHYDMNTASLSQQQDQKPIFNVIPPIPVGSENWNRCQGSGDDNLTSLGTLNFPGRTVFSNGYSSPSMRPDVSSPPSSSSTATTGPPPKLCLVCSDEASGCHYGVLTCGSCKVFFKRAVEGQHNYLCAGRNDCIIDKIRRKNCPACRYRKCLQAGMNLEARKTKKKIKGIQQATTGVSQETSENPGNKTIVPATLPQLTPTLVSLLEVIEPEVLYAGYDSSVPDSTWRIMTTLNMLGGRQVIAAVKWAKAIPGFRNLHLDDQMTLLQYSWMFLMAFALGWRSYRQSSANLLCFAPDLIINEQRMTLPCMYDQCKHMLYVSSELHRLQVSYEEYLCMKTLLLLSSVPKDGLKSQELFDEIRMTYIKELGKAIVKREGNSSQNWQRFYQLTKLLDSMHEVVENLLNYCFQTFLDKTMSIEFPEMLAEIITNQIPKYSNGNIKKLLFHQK

As a reminder, the AC50 is the concentration giving half of the maximal activity seen. As for `C[C@H]1CCCC(=O)CCC/C=C/c2cc(O)cc(O)c2C(=O)O1`, the AC50 was 0.0119 µM (active) in [1]; 0.46 µM (active) in [2]; 0.291 µM (active) in [3]; 0.0558 µM (active) in [4]; 0.24 µM (active) in experiment [7]; 0.0845 µM (active) in [8]. In addition, the result in experiment [5] and in experiment [6] was inactive.

As to `CC(C)(c1ccccc1)c1ccc(O)c(C(C)(C)c2ccccc2)c1`, the compound was called inactive in experiment [1], in experiment [2], in experiment [3], in experiment [4], in experiment [9] and in [10]. The AC50 in experiment [7] is 12 µM (active); in experiment [8] it was 2.61 µM (active).

As for `O=[N+]([O-])c1ccc2c3c(cccc13)CC2`, in [1], the outcome was inactive.

Take `Clc1ccc(C2(Cn3cncn3)CC(Br)CO2)c(Cl)c1` (stereo unspecified): the compound was classed as inactive in [1], in experiment [2], in experiment [3], in [4], in experiment [8] and in [10]. Moreover, the AC50 in experiment [11] was 7.36 µM (active); in experiment [7] it was 56.4 µM (active); in experiment [12], 6.23 µM (active).

With `C[C@]12CC[C@H](O)CC1=CC[C@@H]1[C@@H]2CC[C@]2(C)C(=O)CC[C@@H]12`, the concentration at half-maximal activity (AC50) was 3.16 µM (active) in experiment [1], 1.88 µM (active) in experiment [11] and 3.91 µM (active) in [8].

For the compound `C=C(C)C(=O)[O][Sn]([CH2]CCC)([CH2]CCC)[CH2]CCC`, the AC50 was 2.23 µM (active) in experiment [13]; 3.89 µM (active) in the experiment on NCBI gene 100848466; 12.1 µM (active) in experiment [11]; 3.42 µM (active) in the experiment with PGR (gene 5241); 1.15 µM (active) in experiment [12]. In addition, the call in experiment [1], in experiment [2], in experiment [3], in experiment [4], in [7] and in experiment [8] was inactive. Also, the compound was called inactive in experiment [9].

In the case of `CC(C)OC(=O)Nc1ccccc1`, the outcome in experiment [1], in [2] and in experiment [3] was inactive.

In the case of `CC(C)(c1ccc(OCC2CO2)cc1)c1ccc(OCC2CO2)cc1` (stereo unspecified), the outcome in [1], in experiment [11], in [2], in experiment [3], in [4] and in experiment [6] was inactive. For the same compound, the compound was classed as inactive in [8], in [14] and in experiment [12]. Also, the AC50 in [5] was 79.1 µM (active).

With `COC(=O)c1sccc1S(=O)(=O)NC(=O)Nc1nc(C)nc(OC)n1`, the compound was called inactive in experiment [1], in experiment [2], in experiment [3], in experiment [4], in [7] and in experiment [8].

As to `CCOP(=S)(OCC)SCSP(=S)(OCC)OCC`, the outcome in experiment [1] and in [2] was inactive. The AC50 in experiment [3] is 6.96 µM (active); in experiment [4], 10.7 µM (active); in experiment [7] it was 9.13 µM (active); in [8], 14.7 µM (active).

As for `C=CC(=O)OCCCCCC(C)C`, the compound was classed as inactive in experiment [1], in [2], in experiment [3], in experiment [4], in experiment [5] and in experiment [6]. Moreover, the result in experiment [7] and in experiment [8] was inactive.

`Clc1ccc(COC(Cn2ccnc2)c2ccc(Cl)cc2Cl)cc1` (stereo unspecified): the concentration at half-maximal activity (AC50) in experiment [1] is 0.7 µM (active); in experiment [11], 9.28 µM (active); in experiment [7], 11.8 µM (active); in experiment [14], 16.2 µM (active); in experiment [9], 39.8 µM (active); in experiment [12], 2.3 µM (active). The compound was classed as inactive in [2], in experiment [3], in experiment [8] and in [10].

For `COP(=S)(OC)Oc1ccc(Sc2ccc(OP(=S)(OC)OC)cc2)cc1`, the result in experiment [1], in experiment [11], in experiment [2], in [3], in [4] and in [5] was inactive. Besides, the call in [6] and in [8] was inactive. Moreover, the AC50 in [7] was 48.4 µM (active); in [9], 12.7 µM (active).

As for `CC(=O)[O][Hg][c]1ccccc1`, the AC50 is 11.4 µM (active) in experiment [13], 29.1 µM (active) in [11], 1.86 µM (active) in experiment [5] and 3.4 µM (active) in experiment [6]. The compound was classed as inactive in [2], in experiment [3], in experiment [7] and in experiment [8].

As to `ClC1=C(Cl)[C@]2(Cl)[C@H]3[C@H]([C@H]4C=C[C@H]3C4)[C@@]1(Cl)C2(Cl)Cl`, the compound was called inactive in experiment [1].

For the compound `Cc1ccccc1N`, the outcome in experiment [15] was inactive.

With `COP(=S)(OC)Oc1cc(Cl)c(Br)cc1Cl`, in experiment [1], the compound was classed as inactive.

With `CCCCCCCCCCCCCCCC[n+]1ccccc1`, in experiment [1], the result was inactive.

For `CCN1CCC2(CC1)COc1cc3c(cc12)N(C(=O)c1ccc(-c2ccc(-c4nnc(C)o4)cc2C)cc1)CC3`, the AC50 is 11.6 µM (active) in experiment [13], 16.8 µM (active) in experiment [11], 7.04 µM (active) in experiment [5] and 11.7 µM (active) in experiment [6]. The result in [2], in experiment [7] and in experiment [8] was inactive.

Regarding `O=[N+]([O-])c1c(Cl)c(Cl)cc(Cl)c1Cl`, the call in experiment [1] was inactive.

With `O=C(Cc1ccccc1)c1ccccc1`, the result in experiment [1], in [2] and in experiment [3] was inactive.

Turning to `NC(=O)O`, the outcome in experiment [1], in [2] and in experiment [3] was inactive.

Consider `C(=NC1CCCCC1)=NC1CCCCC1`, for which the outcome in [1] was inactive.
